# Laboratory results published in ChEMBL document CHEMBL3988442, “University of Dundee, Small-Polar-MMV Screening Library” (2021).
# Hit rate of the full screen: of about 48,000 compounds, about 13,000 (27%) showed an effect of 50% or more. This is one part of the list.
# Test system: Wolbachia pipientis
# Experiment: Anti-Wolbachia Cell-Based Screen
# Type: functional
# Set-up: scale not given: in the data most compounds retested in dose-response had high values
# Details: 5 µM
row,Compound,Percent Effect
1,CCCN1CCC(NC(=O)NCCc2nc(CC)c(C)s2)CC1,16.1%
2,Cc1cc(N2CCC(NS(C)(=O)=O)CC2)nc(C(C)C)n1,66.62%
3,COc1nn(C)cc1C(=O)NCC(=O)Nc1cccnc1,5.398%
4,CN(C)C(=O)N1CC2(CCN(S(C)(=O)=O)CC2)c2ccccc21,1.836%
5,Cc1occc1C(=O)N1CCc2ncnc(C3CCOC3)c2CC1 (configuration not stated),-5.799%
6,COc1cc2ccn(CCCO)c(=O)c2cc1F,-13.96%
7,CCc1csc(CNCC(=O)Nc2ccc(Cl)c(C)c2)n1,20.64%
8,O=C(C1CN(c2ncc(F)cn2)CC12CCOCC2)N1CC=CC1.O=C(O)C(F)(F)F (configuration not stated),-11.35%
9,Cc1ccc(C(=O)NCCN2CCOCC2)c(=O)[nH]1,10.08%
10,CCC[C@@H]1CN(Cc2c[nH]c(CC3CCCC3)n2)C[C@H]1C(=O)O,-10.74%
11,Cn1cc(CN(C(=O)c2ccc3ncsc3c2)C2CC2)cn1,77%
12,O=C1COC2(CCN(C(=O)c3ccoc3)CC2)CN1Cc1cccnc1,89.17%
13,Cc1ccc(-c2ncc(CN3CCOC(c4ccco4)C3)s2)o1 (configuration not stated),2.096%
14,CN(Cc1cccnc1)[C@@H]1CN(C(=O)CC2CC2)[C@@H]2CCCO[C@H]12.O=C(O)C(F)(F)F.O=C(O)C(F)(F)F,108.9%
15,CC(C)n1cnnc1CN(C)C(=O)C1CCCN(C2CCN(C)CC2)C1 (configuration not stated),110.4%
16,CCS(=O)(=O)N1CCc2ncnc(OC)c2CC1,0.7096%
17,COc1ccc(CNC[C@H]2Cn3ccnc3CO2)cn1,-7.877%
18,CS(=O)(=O)N[C@@H]1CCN(Cc2cccnc2)[C@H]1Cc1ccccc1.O=C(O)C(F)(F)F.O=C(O)C(F)(F)F,1.711%
19,Cc1ccsc1-c1nnc(SCC(=O)O)n1C(C)c1ccccc1 (configuration not stated),-0.1706%
20,CCOCCn1nc(C)cc1C(=O)N1C[C@@H](C)[C@](O)(C2CC2)C1,-17.93%
21,CC1(C)CNC(=O)CN(C(=O)CCc2ccccc2)C1,92.84%
22,CCOC(=O)N1CCN(C(=O)c2sc(-c3ccc(F)cc3)nc2C)CC1,5.729%
23,O=C(c1ccc2c(c1)COC2)N1CCCC(n2cncn2)C1 (configuration not stated),130%

row,Compound,Percent Effect
1,CN(C)c1cc(CNC(=O)c2cnccn2)ccn1,139.9%
2,O=S(=O)(Cc1ccccc1F)NCCN1CCOCC1,-10.21%
3,Cc1nn(CCC#N)c(C)c1CCC(=O)N(C)C.Cl,11.54%
4,Cc1ccc(-n2nc3n(c2=O)CCN(C(=O)c2ccc(Cl)cc2)C3)cc1,122%
5,CC(=O)N1CCC(=O)N(C2CCCC2)Cc2ccccc21,106.7%
6,CN(Cc1ncc(C(C)(C)C)o1)CC1CCCN1c1cccnn1 (configuration not stated),16.2%
7,Cc1c(C2c3nc[nH]c3CCN2CCOCc2ccccc2)cnn1C (configuration not stated),5.205%
8,O=C(c1cscn1)N1CCC(Cc2cnc3[nH]ccc3c2)C1 (configuration not stated),91.07%
9,CCCOCCNc1nc2c(s1)c(C)nn2C,-0.9549%
10,O=C(c1ccnc(C2CCNCC2)c1)N1CCCC(CO)C1 (configuration not stated),100.1%
11,CC(C)C(=O)N1CCN(CC(O)c2cc(Cl)ccc2Cl)CC1 (configuration not stated),10.47%
12,N#Cc1ccc(C(=O)N2CCn3c(Cn4cccn4)cnc3C2)cc1.O=C(O)C(F)(F)F,-19.27%
13,CCCc1n[nH]c(C2CN(C(=O)Cn3ccccc3=O)CCO2)n1 (configuration not stated),125.8%
14,CCN(C(C)=O)c1nc(CN2CCCCC2Cn2cncn2)cs1 (configuration not stated),113.4%
15,CC(=O)NCCC(=O)N(C/C=C/c1ccccc1)CCO,2.612%
16,O[C@H]1[C@H](n2cc(-c3cncnc3)nn2)c2ccccc2C12CCNCC2,-31.96%
17,CCOCCCNC(=O)N(C)Cc1ccc(SC)c(OC)c1,10.44%
18,Nc1nccc(N2CCCC(CO)(CCOc3ccccc3)C2)n1 (configuration not stated),-20.36%
19,COCC(=O)N1CCC2(CC1)NC(=O)[C@H]1CN(C(=O)N(C)C)C[C@H]12,-27.95%
20,CCn1ncc(NC(=O)c2cc(C3CC3)nc3c2c(C)nn3C)c1C,0.1323%
21,CN(C)c1cc(CNC(=O)c2cn(-c3ccc(F)cc3)nn2)ccn1,-3.053%
22,CCC(O)Cn1nc(CCSC)nc1-c1ccc2c(c1)OCCO2 (configuration not stated),-7.02%
23,CN(Cc1cccnc1)[C@@H]1CN(C(=O)c2ccco2)[C@@H]2CCCO[C@H]12,99.41%

row,Compound,Percent Effect
1,O=C(CCc1nccs1)N1CCN(c2ncccn2)CC1,-7.196%
2,CC1(C)CN(C(=O)c2ccc3nncn3c2)CCS1,-32.23%
3,CCCN1CCC(c2cc(CCOc3ccc(C(F)(F)F)cc3)[nH]n2)C1 (configuration not stated),115.7%
4,Cc1nc(-c2ccccc2)sc1CSCCC(N)=O,7.014%
5,CCC1CN(Cc2nnc(C3CC3)o2)CCN1CCOC (configuration not stated),-15.54%
6,CCCC(=O)NC1CCCN(c2nc3ccccc3cc2CO)C1 (configuration not stated),0.5391%
7,Cc1n[nH]c(C)c1CCC(=O)N[C@@H]1CCC[C@@H](Oc2ccccc2)[C@@H]1O,124.4%
8,CCC(C)(NCC(=O)NC(=O)NC)c1nccs1 (configuration not stated),3.438%
9,COc1cc(N2CCc3ncnc(-c4ccoc4)c3CC2)ncn1,-1.629%
10,CN1CCN(C(=O)c2ccc(=O)n(C)c2)c2ccccc21,6.731%
11,Cc1ccc(C)c(OCC(O)CN(C)CC(=O)Nc2cc(C)on2)c1 (configuration not stated),16.51%
12,CCN(C(=O)C1=NN(c2ccccc2)C(=O)CN1)c1ccccc1,14.38%
13,Nc1ccc(CC2CCCN(Cc3c[nH]cn3)C2)nn1 (configuration not stated),105.7%
14,CN1CCC(CNC(=O)c2ccc3cccc(Cl)c3n2)C1 (configuration not stated),16.58%
15,CCc1cc(N2CCN(c3ccc(Cl)cn3)CC2)n2nccc2n1,4.069%
16,CSc1ccc(C)c(C(=O)N2CCCC(n3cncn3)C2)c1 (configuration not stated),94.98%
17,CCNC(=O)NC(=O)CNc1cc(C(=O)OC)cc(C(F)(F)F)c1,-3.63%
18,O=S(=O)(c1cccnc1)N1CCCC1COc1ccccc1 (configuration not stated),-14.29%
19,CN1CCN(C(=O)CC2CCN(CCc3ccccn3)CC2)CC1,-2.122%
20,CCc1nc(C2CCCN2C(=O)c2nc(C)n3ccccc23)no1 (configuration not stated),-3.852%
21,COc1cc(Cl)cc(C(=O)N2CCC3(CC2)CNC(=O)C3)c1,-6.802%
